In the library only some 3.2% were active in any assay of this set; here they are far more common.
VACV Venus inh = qHTS for Stage-Specific Inhibitors of Vaccinia Orthopoxvirus: Venus Reporter Primary qHTS; Vaccinia virus Venus reporter expression, fluorescence; Potency, µM (doses to about 36.5 µM), usual class: inhibitors; 0.46% of 330,000 active; AID 720580, 2013; calls by dose curve; tested in A549 cells; also: nearly all actives have a fitted effect of over 30% in size
LASV entry inh = qHTS for Inhibitors of binding or entry into cells for Lassa Virus | Lassa virus pseudotype entry inhibition, cell reporter | AID 540256, 2011 | 1.2% of 300,000 active | Potency, µM (doses to about 37.9 µM), actives largely listed as inhibitors; calls by dose curve; tested in HEK293 cells; also: nearly all actives have a fitted effect of over 50% in size
Marburg entry inh = qHTS for inhibitors of binding or entry into cells for Marburg Virus; 1.8% of 300,000 active; Potency, µM (top dose mostly 37.8 µM), hits mostly inhibitors; Marburg virus pseudotyped entry inhibition, cell reporter; calls by dose curve; tested in HEK293 cells
FMDV inh = High Throughput Screening for Foot and Mouth Disease Virus Antivirals | FMDV antiviral cell-based qHTS | Potency, µM (highest dose often 57.9 µM), hits mostly inhibitors | 1.2% of 410,000 active | AID 1159524, 2015; calls by dose curve; tested in HEK293T cells; also: read-out not given here; nearly all actives have a fitted effect of over 45% in size
Vaccinia mCherry = qHTS for Stage-Specific Inhibitors of Vaccinia Orthopoxvirus: mCherry Reporter Primary qHTS. Vaccinia virus mCherry reporter infection, fluorescence. Potency, µM (titrated, usually from 36.5 µM), actives largely listed as inhibitors. 0.63% of 310,000 active. AID 720579, 2013; calls by dose curve; tested in A549 cells; also: nearly all actives have a fitted effect of over 35% in size
Large screens that a line does not name were inactive; ! = a repeat was not active.

Cc1ccc(NC(=O)Cc2cc(C(=O)O)c3ccccc3n2)c(C)c1	LASV entry inh 15µM, Marburg entry inh 12µM, FMDV inh inconclusive (no result: VACV Venus inh, Vaccinia mCherry)
N=c1n(Cc2ccc(Cl)cc2)c2ccccc2n1CC(O)COc1ccccc1 (stereo not given)	VACV Venus inh inconclusive, LASV entry inh inconclusive, Marburg entry inh inconclusive, FMDV inh inconclusive, Vaccinia mCherry 28µM
COc1ccccc1CC(=O)Nc1ccc([N+](=O)[O-])cc1O	LASV entry inh 6.3µM, Marburg entry inh inconclusive, FMDV inh inconclusive, Vaccinia mCherry inconclusive
Cc1noc(C)c1CSc1ccccc1C(=O)N1CCN(c2ccccc2)CC1	LASV entry inh 10µM, FMDV inh inconclusive
Cc1ccc(NC(=O)Nc2nnc(-c3ccccc3)o2)cc1	none
CC(C)(C)N(Cc1ccc2c(c1)OCO2)C(=O)/C=C\S(=O)c1ccccc1 (stereo not given)	VACV Venus inh 14.1µM, LASV entry inh inconclusive, Marburg entry inh inconclusive, Vaccinia mCherry 8.91µM
Nc1ccccc1-c1ccc([N+](=O)[O-])cc1	LASV entry inh inconclusive, Marburg entry inh 5.6µM, Vaccinia mCherry inconclusive
CCOC(=O)[C@]12Cc3cc(C)ccc3[C@H]1N(C1CCCCC1)C(=O)c1ccccc12	VACV Venus inh inconclusive, FMDV inh 7.9µM, Vaccinia mCherry inconclusive (no result: LASV entry inh, Marburg entry inh)
CCCCCCN1Cc2ccccc2C1	Marburg entry inh inconclusive (no result: Vaccinia mCherry)
CCOc1cc(/C=C2\C(=O)ON=C2C)ccc1OCc1ccccc1	Marburg entry inh inconclusive, FMDV inh 28.2µM
CC(=O)c1ccc(NC(=O)CSc2ccc3nnc(-c4cccnc4)n3n2)cc1	none (no result: VACV Venus inh, Vaccinia mCherry)
CC(C)CCC(=O)N1CCOC1=O	none (no result: LASV entry inh, Marburg entry inh)
CC(=O)c1ccc(NC(=O)c2sc3nc4c(cc3c2N)N2CCC4CC2)cc1	LASV entry inh inconclusive, FMDV inh inconclusive
Cc1cc(N/N=C/c2ccc(F)cc2)nc(-n2nc(C)cc2C)n1	VACV Venus inh inconclusive, LASV entry inh inconclusive, Marburg entry inh inconclusive, Vaccinia mCherry inconclusive
COCCn1c(C)cc(C2=NNC(=Nc3ccccc3)SC2)c1C	LASV entry inh inconclusive
O=P1(Oc2ccccc2)OCCCS1 (stereo not given)	FMDV inh 35µM (no result: VACV Venus inh, LASV entry inh, Marburg entry inh, Vaccinia mCherry)
COc1ccc(C(=O)Oc2c(CN3CCOCC3)cc(Cl)c3cccnc23)cc1	VACV Venus inh inconclusive, Marburg entry inh inconclusive (no result: Vaccinia mCherry)
Cc1ccc(NS(=O)(=O)c2cccc(C(=O)NC3CCN(Cc4ccccc4)CC3)c2)cc1	VACV Venus inh inconclusive, Marburg entry inh inconclusive, Vaccinia mCherry inconclusive
Cc1ncc(Cc2ccccc2)c(C2CCN(S(=O)(=O)C[C@]34CC[C@H](CC3=O)C4(C)C)CC2)n1	none (no result: LASV entry inh, Marburg entry inh)
Clc1ccc(N2C[C@H]3CC[C@@H](C2)N3)nn1	none (no result: VACV Venus inh, LASV entry inh, FMDV inh, Vaccinia mCherry)
O=C(/C=C/c1ccco1)Nc1nc(-c2ccc(F)c(F)c2)cs1	FMDV inh 35µM (no result: VACV Venus inh, LASV entry inh, Marburg entry inh, Vaccinia mCherry)
C[C@@H](C(=O)NCc1ccccc1)[C@@H]1C[C@@]1(C)[C@@H](NC(=O)OCc1ccccc1)c1ccccc1	LASV entry inh 7.31µM, Vaccinia mCherry inconclusive
Cc1ccc(-c2nnc(N3CCN(c4ccccn4)CC3)c3ccccc23)cc1	VACV Venus inh 17.8µM, LASV entry inh inconclusive, Marburg entry inh inconclusive, FMDV inh 22.4µM, Vaccinia mCherry 11.2µM
c1csc(CNc2ccc3c(c2)OCCO3)c1	LASV entry inh inconclusive, Marburg entry inh 1µM, FMDV inh inconclusive
C=C1C(=O)OC2C1CCC(C)C1(O)C=CC(=O)C21C (stereo not given)	FMDV inh 40µM, Vaccinia mCherry inconclusive (no result: LASV entry inh, Marburg entry inh)
O=C(NC1CCCCCCC1)c1ccc(S(=O)(=O)N2CCCC2)cc1	none
C=C1C(=O)O[C@@H]2C[C@@H](C)[C@@H]3C=CC(=O)[C@@]3(C)[C@@H](OC(=O)CC(=O)O[C@H]3[C@@H]4C(=C)C(=O)O[C@@H]4C[C@@H](C)[C@@H]4C=CC(=O)[C@]43C)[C@H]12	VACV Venus inh 2.5µM, FMDV inh inconclusive, Vaccinia mCherry inconclusive (no result: LASV entry inh, Marburg entry inh)
